Screens from PubChem BioAssay.
In the library only some 3.4% were active in any assay of this set; here they are far more common.
MITF primary: MITF inhibitors, primary screen, biochemical, AlphaScreen, human; AlphaScreen MITF homodimerization, bead proximity signal; inhibition, % at 2.6 µM; Microphthalmia-associated transcription factor (Homo sapiens), O75030; hit rate 0.91% among 650,000; in the data active = inhibition above about 50%;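 note: 0% = vehicle wells with protein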
Target sequence (O75030 whole entry, looked up): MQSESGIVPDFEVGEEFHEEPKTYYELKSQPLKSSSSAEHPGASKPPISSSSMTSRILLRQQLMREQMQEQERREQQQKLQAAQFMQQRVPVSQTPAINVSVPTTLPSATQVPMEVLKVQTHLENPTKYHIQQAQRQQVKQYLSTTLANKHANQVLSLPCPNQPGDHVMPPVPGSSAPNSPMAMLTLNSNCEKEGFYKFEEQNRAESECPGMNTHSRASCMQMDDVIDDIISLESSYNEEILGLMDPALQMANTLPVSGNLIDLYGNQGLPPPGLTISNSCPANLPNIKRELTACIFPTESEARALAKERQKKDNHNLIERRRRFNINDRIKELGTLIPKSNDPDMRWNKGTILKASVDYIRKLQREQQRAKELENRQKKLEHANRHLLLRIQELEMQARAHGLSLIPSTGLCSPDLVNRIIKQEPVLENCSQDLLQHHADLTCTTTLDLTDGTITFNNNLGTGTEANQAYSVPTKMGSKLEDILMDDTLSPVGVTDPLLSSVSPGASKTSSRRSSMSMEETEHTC
GPR151 activ: activators of human GPR151, primary screen, cell-based, PathHunter beta-arrestin, luminescence; PathHunter beta-arrestin GPR151 cells; activation, % at 11.2 µM; hit rate 1% among 650,000; in the data active = activation above about 4.9%;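 note: 0% = median of compound wells and 100% = cells with positive control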
TEAD-YAP inh: TEAD-YAP interaction inhibition, primary screen, TEAD-YAP interaction inhibitor project, luminescence, HEK-TIYL cells; TEAD-Gal4/YAP UAS-luciferase luminescence; inhibition, % at 9.12 µM; hit rate 1.4% among 640,000; AID 1259422, 2018; in the data active = inhibition above about 32%;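 note: 0% = median of test compound wells and 100% = reference inhibitor wells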
FBW7 activator: FBW7 E3 ligase activators, primary screen, biochemical, AlphaScreen, human | F-box/WD repeat-containing protein 7 (Homo sapiens), Q969H0 | AlphaScreen FBW7–phospho-cyclin E peptide binding, activator screen | normalized activity (activation), % at 26.1 µM | hit rate 0.13% among 650,000; in the data active = normalized activity above about 1.9%;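 note: purified mutant Fbw7 with reduced substrate affinity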
GPR151 conf act: GPR151 activators, triplicate retest, confirmation, cell-based, PathHunter beta-arrestin, luminescence; shares compounds with GPR151 activ; activation, % at 11.2 µM; GPR151 PathHunter beta-arrestin cells, 90 min; % of EA-reagent control over plate median; AID 1508609, 2020; 6,700 tested, under 10 active;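 active = mean percent activation across replicates above the confirmation screen cutoff of 4.91%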
GPR119 ag: GPR119 activators in beta-arrestin cells, counter-screen for GPR151 activator project, cell-based, PathHunter beta-arrestin, luminescence, triplicate. AID 1508611, 2020. hit rate 0.3% among 6,700. shares compounds with GPR151 activ. 90 min; 0 = compound-well median, 100 = enzyme-acceptor control. activation, % at 11.2 µM;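 active = mean percent activation in the counterscreen above 29.09%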;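 note: counterscreen on off-target GPR119 to flag nonselective hits from the GPR151 activator screen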
* marks the source's active call; other numbers are inactive results; . = no result shown.

SMILES | MITF primary | GPR151 activ | TEAD-YAP inh | FBW7 activator | GPR151 conf act | GPR119 ag
N#C/C(=C\c1cccs1)C(=O)Nc1ccc([N+](=O)[O-])cc1Br | 7 | 6.4* | 0 | 0 | 1 | 6
O=C(Cc1ccc(F)cc1)N1CCC(O)(c2ccccn2)CC1 | 14 | 11* | -5 | 0 | 1 | 13
O=c1c2c([nH]c3[nH]n(-c4ccccc4)c(=O)c13)CCCC2 | 4 | -1 | -10 | 0 | . | .
Cc1ccc(C(=O)N/N=C/c2c3ccccc3cc3ccccc23)cn1 | 2 | 2 | 3 | 0 | . | .
CC(=O)NC1=NN(C(C)=O)C2(S1)C(=O)N(C)c1c(C)ccc(Cl)c12 (stereo unspecified) | 6 | 0 | 12 | 0 | . | .
CN1CCOc2ccc(C(O)CCc3ccccc3)cc2C1 (stereo unspecified) | 10 | -1 | 2 | 0 | . | .
COc1cc(/C=N/N2C(C)CCCC2C)cc(Br)c1O (stereo unspecified) | -12 | 8.2* | 1 | 0 | -1 | -9
CCOc1cc(/C=N/NS(C)(=O)=O)ccc1O | 11 | 9.0* | 15 | 0 | 0 | -6
COc1ccc(-c2ncc(C(=O)NCCN(C(C)C)C(C)C)s2)cc1 | 14 | 7.8* | 4 | 0 | 0 | -6
CCCCSc1nnc2c(n1)OC(c1ccccc1OCC(=O)OCC)Nc1ccccc1-2 (stereo unspecified) | -5 | 5.1* | -23 | 0 | 0 | 4
Cn1ncc2c(N3CCOCC3)nc(NCc3ccco3)nc21 | 17 | 5.4* | -2 | 0 | 0 | -3
CCN(CC(=O)Nc1ccc(C(C)=O)cc1)CC(=O)Nc1ccccc1OC | 8 | -1 | 2 | 0 | . | .
O=C(Cc1nc2scc(-c3ccccc3)c2c(=O)[nH]1)N1CCOCC1 | 1 | 11* | 3 | 0 | 0 | 13
CN1CCN(C(=O)c2ccc(-c3nc(NCc4cccc(C(F)(F)F)c4)c4ncn(C5CCCCC5)c4n3)cc2)CC1 | -1 | 5.0* | 6 | 0 | 0 | -21
COc1ccc(C(=O)N/C(=C\c2ccc(-c3ccc(Br)cc3)o2)C(=O)NC2CCCCC2)cc1 | 18 | 2 | -2 | 1 | . | .
CCNc1nc(NCCCN2CCCC2=O)c2ncn(C(C)C)c2n1 | 4 | 5.4* | 8 | 0 | 0 | -8
Cc1ccc(OCC(=O)N/N=C/c2cc([N+](=O)[O-])cs2)cc1C | -10 | 0 | -8 | 0 | . | .
C=CCOC(=O)c1[nH]c2c(c1C)C(=O)CC(c1ccc(OC)cc1)C2 (stereo unspecified) | 1 | 1 | -35 | 0 | . | .
CC(Cl)C(=O)N(Cc1ccccc1)Cc1ccccc1 (stereo unspecified) | -18 | 5.1* | 8 | 0 | 0 | 8
O=C(Cc1ccc(Br)cc1)N1CCN(c2ncccn2)CC1 | 2 | 1 | -16 | 0 | . | .
Cc1ccc(S(=O)(=O)Nc2ccc(Cl)c([N+](=O)[O-])c2)cc1 | 12 | 6.3* | -9 | 0 | -1 | 2
CCOC(=O)c1c(NC(=O)c2nc(S(C)(=O)=O)ncc2Cl)sc(C)c1C | -1 | -3 | 8 | 1 | . | .
Cc1ncoc1C(=O)NCC1Cc2cc(-c3ccsc3)cc(Cl)c2O1 (stereo unspecified) | 23 | -1 | -11 | 0 | . | .
Cc1c(-c2ccccc2)c(=O)oc2cc(OCC#N)ccc12 | -3 | 6.5* | 11 | 0 | 0 | 8
O=C(Nc1nc2ccccc2s1)c1ccc(C(=O)c2ccccc2)cc1 | -3 | -1 | -26 | 0 | . | .
COC(=O)c1cccn2cc(-c3ccc(F)cc3)nc12 | 1 | 4.9* | -10 | 0 | -1 | -6
